Targets with a hit are over-represented here; the source holds about 8,800 in all. About 0.5% of all pairs of compound and target were hits. Values without a mark were called inactive.

Chain of UniProt Q86SX3 (Q86SX3 whole entry, looked up): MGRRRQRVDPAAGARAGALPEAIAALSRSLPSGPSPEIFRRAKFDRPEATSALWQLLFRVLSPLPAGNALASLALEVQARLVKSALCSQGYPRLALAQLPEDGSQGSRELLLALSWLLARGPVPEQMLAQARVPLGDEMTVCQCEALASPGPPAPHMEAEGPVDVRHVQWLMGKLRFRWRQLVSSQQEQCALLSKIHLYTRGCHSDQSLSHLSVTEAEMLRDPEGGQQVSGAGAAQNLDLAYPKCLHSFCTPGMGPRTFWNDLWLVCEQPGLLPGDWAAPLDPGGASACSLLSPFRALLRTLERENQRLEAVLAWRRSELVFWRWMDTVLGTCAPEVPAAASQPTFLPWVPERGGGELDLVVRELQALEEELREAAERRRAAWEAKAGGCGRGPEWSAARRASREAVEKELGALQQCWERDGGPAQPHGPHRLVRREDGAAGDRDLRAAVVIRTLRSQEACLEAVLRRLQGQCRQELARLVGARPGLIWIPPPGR
Chain of UniProt Q9H6P5 (Q9H6P5 whole entry, looked up): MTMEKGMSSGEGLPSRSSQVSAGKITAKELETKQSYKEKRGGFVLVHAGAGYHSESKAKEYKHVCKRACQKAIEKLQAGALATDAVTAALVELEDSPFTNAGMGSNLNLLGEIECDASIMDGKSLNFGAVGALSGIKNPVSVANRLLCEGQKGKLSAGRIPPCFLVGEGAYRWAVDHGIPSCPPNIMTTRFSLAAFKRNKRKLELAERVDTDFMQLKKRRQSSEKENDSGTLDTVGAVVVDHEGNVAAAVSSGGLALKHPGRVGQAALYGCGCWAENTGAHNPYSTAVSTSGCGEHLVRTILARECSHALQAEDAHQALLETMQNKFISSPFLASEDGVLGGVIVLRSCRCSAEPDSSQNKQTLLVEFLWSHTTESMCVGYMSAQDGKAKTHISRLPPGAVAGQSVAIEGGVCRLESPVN
Chain of UniProt P15884 (P15884 whole entry, looked up): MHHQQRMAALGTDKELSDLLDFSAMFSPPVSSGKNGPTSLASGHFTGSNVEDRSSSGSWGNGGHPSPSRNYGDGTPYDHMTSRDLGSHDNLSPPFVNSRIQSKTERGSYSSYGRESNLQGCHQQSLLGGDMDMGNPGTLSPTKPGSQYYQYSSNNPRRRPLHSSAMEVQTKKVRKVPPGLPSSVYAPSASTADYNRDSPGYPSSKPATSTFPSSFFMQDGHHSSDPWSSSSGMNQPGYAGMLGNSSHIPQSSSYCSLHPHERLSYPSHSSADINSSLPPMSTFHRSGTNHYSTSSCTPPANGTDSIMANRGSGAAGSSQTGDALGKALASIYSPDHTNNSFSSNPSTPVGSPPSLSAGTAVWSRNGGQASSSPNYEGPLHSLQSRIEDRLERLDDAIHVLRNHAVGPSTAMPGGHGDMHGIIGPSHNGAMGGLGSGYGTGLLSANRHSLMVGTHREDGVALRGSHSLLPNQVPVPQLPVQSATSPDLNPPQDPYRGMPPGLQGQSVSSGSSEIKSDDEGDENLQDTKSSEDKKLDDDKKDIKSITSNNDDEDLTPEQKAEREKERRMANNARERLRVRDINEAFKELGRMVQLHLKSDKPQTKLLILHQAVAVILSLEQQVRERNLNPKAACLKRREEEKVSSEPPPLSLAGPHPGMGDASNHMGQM
Chain of UniProt Q6P9G4 (Q6P9G4 whole entry, looked up): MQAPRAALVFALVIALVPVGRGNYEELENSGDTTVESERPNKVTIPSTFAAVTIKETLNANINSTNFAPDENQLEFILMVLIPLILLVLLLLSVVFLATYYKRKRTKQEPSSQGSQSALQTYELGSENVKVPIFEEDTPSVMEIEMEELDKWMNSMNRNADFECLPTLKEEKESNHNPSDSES
Chain of UniProt P04350 (P04350 whole entry, looked up): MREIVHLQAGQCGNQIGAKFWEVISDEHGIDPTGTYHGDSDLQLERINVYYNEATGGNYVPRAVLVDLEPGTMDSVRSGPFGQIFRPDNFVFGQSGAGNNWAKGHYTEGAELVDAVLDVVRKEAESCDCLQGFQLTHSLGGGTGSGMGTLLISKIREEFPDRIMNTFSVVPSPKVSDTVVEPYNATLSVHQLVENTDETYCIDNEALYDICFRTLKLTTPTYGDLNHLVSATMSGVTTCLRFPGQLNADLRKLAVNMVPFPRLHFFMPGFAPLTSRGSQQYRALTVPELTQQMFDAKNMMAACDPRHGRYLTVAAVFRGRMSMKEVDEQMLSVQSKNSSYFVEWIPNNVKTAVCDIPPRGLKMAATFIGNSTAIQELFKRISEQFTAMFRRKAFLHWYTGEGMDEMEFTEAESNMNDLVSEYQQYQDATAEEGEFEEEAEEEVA
Chain of UniProt Q6Q0C0 (Q6Q0C0 whole entry, looked up): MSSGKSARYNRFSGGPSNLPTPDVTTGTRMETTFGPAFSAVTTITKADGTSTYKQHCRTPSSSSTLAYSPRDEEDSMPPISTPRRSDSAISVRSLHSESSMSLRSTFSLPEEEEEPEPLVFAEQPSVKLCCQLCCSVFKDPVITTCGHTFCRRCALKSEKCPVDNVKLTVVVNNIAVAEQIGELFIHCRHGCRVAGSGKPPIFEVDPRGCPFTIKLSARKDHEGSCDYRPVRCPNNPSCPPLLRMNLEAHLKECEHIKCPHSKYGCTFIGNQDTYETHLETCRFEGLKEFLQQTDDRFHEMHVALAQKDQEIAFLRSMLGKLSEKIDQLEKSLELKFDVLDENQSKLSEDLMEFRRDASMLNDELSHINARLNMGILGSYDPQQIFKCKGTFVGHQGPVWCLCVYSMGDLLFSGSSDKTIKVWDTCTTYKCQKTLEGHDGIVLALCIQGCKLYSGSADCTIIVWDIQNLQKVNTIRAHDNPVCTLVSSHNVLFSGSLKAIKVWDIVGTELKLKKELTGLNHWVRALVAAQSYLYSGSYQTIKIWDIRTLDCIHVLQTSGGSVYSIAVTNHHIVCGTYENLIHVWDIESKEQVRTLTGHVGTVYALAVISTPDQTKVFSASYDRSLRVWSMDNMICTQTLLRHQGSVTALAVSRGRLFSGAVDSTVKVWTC
Chain of UniProt P21580 (P21580 whole entry, looked up): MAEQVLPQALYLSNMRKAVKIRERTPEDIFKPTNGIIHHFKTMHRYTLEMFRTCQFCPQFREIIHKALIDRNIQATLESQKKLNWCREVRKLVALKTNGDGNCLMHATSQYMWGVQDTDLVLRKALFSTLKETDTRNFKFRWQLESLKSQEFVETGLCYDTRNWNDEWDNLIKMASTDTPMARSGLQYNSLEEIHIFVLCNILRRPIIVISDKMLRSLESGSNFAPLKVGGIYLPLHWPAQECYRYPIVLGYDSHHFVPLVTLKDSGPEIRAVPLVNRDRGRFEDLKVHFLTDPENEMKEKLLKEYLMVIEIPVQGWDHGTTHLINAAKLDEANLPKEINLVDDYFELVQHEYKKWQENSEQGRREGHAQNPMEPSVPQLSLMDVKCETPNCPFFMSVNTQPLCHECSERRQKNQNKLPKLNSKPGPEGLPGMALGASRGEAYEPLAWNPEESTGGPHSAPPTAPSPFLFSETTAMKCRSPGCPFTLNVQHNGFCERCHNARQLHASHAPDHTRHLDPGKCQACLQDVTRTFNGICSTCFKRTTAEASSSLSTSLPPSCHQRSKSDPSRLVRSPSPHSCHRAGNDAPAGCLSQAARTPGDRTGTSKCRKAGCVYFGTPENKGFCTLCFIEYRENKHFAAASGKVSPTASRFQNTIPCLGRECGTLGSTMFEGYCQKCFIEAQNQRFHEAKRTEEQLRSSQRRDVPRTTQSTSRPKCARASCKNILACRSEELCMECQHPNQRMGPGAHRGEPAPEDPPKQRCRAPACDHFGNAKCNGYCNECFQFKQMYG
Chain of UniProt Q9H5L6 (Q9H5L6 whole entry, looked up): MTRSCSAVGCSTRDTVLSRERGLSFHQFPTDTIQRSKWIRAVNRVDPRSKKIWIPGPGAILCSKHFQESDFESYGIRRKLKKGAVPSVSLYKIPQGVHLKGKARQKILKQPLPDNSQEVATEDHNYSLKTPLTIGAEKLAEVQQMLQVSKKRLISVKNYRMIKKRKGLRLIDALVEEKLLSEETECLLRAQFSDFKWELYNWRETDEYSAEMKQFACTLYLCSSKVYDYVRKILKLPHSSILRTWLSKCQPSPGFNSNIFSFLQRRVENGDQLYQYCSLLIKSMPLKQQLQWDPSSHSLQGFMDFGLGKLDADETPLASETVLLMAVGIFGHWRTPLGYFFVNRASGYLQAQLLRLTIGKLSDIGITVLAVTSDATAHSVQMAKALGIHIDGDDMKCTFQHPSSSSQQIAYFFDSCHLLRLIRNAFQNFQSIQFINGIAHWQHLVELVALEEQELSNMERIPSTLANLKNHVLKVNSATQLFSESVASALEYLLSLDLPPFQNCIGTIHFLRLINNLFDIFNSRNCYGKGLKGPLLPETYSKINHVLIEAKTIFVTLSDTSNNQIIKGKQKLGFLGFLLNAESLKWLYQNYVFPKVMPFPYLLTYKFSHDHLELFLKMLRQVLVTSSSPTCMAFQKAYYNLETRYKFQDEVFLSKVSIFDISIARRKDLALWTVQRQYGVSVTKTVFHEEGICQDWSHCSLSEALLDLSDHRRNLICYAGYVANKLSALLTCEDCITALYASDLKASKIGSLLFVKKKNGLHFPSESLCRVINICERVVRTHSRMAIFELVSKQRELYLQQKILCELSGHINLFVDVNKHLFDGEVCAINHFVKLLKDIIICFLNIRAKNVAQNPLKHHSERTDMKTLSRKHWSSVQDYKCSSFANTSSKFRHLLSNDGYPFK
Chain of UniProt P06753 (P06753 whole entry, looked up): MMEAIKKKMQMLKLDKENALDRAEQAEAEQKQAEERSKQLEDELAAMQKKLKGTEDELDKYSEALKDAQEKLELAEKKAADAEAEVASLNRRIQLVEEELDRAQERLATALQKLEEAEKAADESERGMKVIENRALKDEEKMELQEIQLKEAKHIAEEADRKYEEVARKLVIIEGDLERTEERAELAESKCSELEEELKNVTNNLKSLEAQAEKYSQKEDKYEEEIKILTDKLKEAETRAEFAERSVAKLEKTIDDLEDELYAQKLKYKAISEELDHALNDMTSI
Chain of UniProt P62328 (P62328 whole entry, looked up): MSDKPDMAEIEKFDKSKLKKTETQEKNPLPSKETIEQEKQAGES

Compound in the first test: CC1=C(C2=C(C=C1)C(=O)C3=CC=CC=C3N2CCCN)C
The test can be described thus: log2 fold change, soluble protein after heating vs DMSO (PISA); higher = thermal stabilisation; K562 lysate, 10 uM; active = over 0.2 and 3.5 SD of the protein, either way, in both replicates (recomputed). An outline of the steps: (§1)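 Following dounce homogenisation of K562 pellets in PBS pH 7.4 with 1 mM MgCl2, crude extract at 1 mg/mL protein was incubated for 30 min with 10 μM compound. Aliquots were then heated for 3 min over 48°C-58°C and pooled, NP-40 was added to 0.5% at 4°C, and soluble protein was recovered as the supernatant at 21,000xg for 90 min. Channel-sum-equalised TMTpro 16plex LC-MS/MS quantified this protein. Each value, from duplicates, is a log-two fold change in thermal stability relative to solvent controls.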
For TASP1 (UniProt Q9H6P5), the log2 fold change was -0.114.

In the case of TFPT (UniProt P0C1Z6), the log2 fold change is -0.145.

As for TPM3 isoform 3 (UniProt P06753), the log2 fold change was 0.005.

As for TLE3 (UniProt H0YL70), the log2 fold change is 0.004.

Regarding TMEM154 (UniProt Q6P9G4), the log2 fold change was 0.048.

Consider UBR4 isoform 4 (UniProt Q5T4S7), for which the log2 fold change is 0.331.

With TNFAIP3 (UniProt P21580), the log2 fold change was 0.016.

As to TRAF7 (UniProt Q6Q0C0), the log2 fold change is -0.022.

Consider TNIK isoform 5 (UniProt Q9UKE5), for which the log2 fold change is -0.091.

In the case of TUBB4A (UniProt P04350), the log2 fold change was -0.086.

Regarding TSPAN3 (UniProt O60637), the log2 fold change was -0.099.

As to TLE3 isoform 5 (UniProt Q04726), the log2 fold change is -0.053.

As to TCF4 (UniProt P15884), the log2 fold change is -0.019.

TRPM4 (UniProt Q8TD43): the log2 fold change is -0.055.

In the case of UBN1 (UniProt Q9NPG3), the log2 fold change is 0.03.

Take TCF20 (UniProt Q9UGU0): the log2 fold change is -0.212.

For the target TEDC1 (UniProt Q86SX3), the log2 fold change is -0.033.

As to TGFBR1 isoform 2 (UniProt P36897), the log2 fold change is -0.043.

As for U2AF1L5 (UniProt P0DN76), the log2 fold change is -0.003.

In the case of TMPO isoform 2 (UniProt P42167), the log2 fold change was -0.006.

TUBGCP5 (UniProt Q96RT8): the log2 fold change was 0.001.

For the target THAP9 (UniProt Q9H5L6), the log2 fold change was -0.199.

Compound in another test: CC1=C(C=C(C=C1)NC(=O)C2=CC(=CC=C2)C(C)(C)C#N)NC3=CC4=C(C=C3)N=CN(C4=O)C
The test is described as above. An outline of the steps: as §1
Take TMEM132A isoform 2 (UniProt Q24JP5): the log2 fold change is 0.05.

As to TASP1 (UniProt Q9H6P5), the log2 fold change is 0.009.

As for TPM3 isoform 3 (UniProt P06753), the log2 fold change was -0.157.

As for TMEM154 (UniProt Q6P9G4), the log2 fold change is -0.052.

In the case of TNFAIP3 (UniProt P21580), the log2 fold change was -0.035.

Turning to TRAF7 (UniProt Q6Q0C0), the log2 fold change was 0.07.

As for TENM4 (UniProt Q6N022), the log2 fold change was 0.162.

Turning to TNIK isoform 5 (UniProt Q9UKE5), the log2 fold change was 0.276.

For TCF3 isoform 2 (UniProt P15923), the log2 fold change is -0.1.

Take TUBB4A (UniProt P04350): the log2 fold change is -0.085.

In the case of UBAP2, A0A0D9SFI5, the log2 fold change is 0.035.

For TFPI isoform 2 (UniProt P10646), the log2 fold change was -0.034.

Turning to TLE3 isoform 5 (UniProt Q04726), the log2 fold change was 0.093.

Consider UBAP2L isoform 1 (UniProt Q14157), for which the log2 fold change is -0.833 (active).

On to UBAP2L (UniProt F8W726), for which the log2 fold change is -0.547 (active).

With TCF4 (UniProt P15884), the log2 fold change is -0.056.

With TRPM4 (UniProt Q8TD43), the log2 fold change is 0.116.

TMSB4X (UniProt P62328): the log2 fold change is -0.025.

UBN1 (UniProt Q9NPG3): the log2 fold change is 0.066.

Consider TCF20 (UniProt Q9UGU0), for which the log2 fold change was -0.004.

With TEDC1 (UniProt Q86SX3), the log2 fold change was -0.018.

Consider TMC1 (UniProt Q8TDI8), for which the log2 fold change was -0.104.

Consider UCP2 (UniProt P55851), for which the log2 fold change was -0.045.

As for TUBGCP5 (UniProt Q96RT8), the log2 fold change is -0.007.

With THAP9 (UniProt Q9H5L6), the log2 fold change was 0.234.

Compound in the next test: CC1=C(C=C(C=C1)NC(=O)C2=CC(=CC=C2)N(C)C)NC(=O)C3=CC=C(C=C3)O
Described as above. Summed up: as §1
TMEM132A isoform 2 (UniProt Q24JP5): the log2 fold change was 0.015.

Regarding TASP1 (UniProt Q9H6P5), the log2 fold change was -0.012.

Turning to TPD52L2 isoform 3 (UniProt O43399), the log2 fold change was 0.107.

Regarding TPM3 isoform 3 (UniProt P06753), the log2 fold change was 0.012.

As for TMEM154 (UniProt Q6P9G4), the log2 fold change was 0.172.

For the target UBR4 isoform 4 (UniProt Q5T4S7), the log2 fold change was -0.02.

Turning to TNFAIP3 (UniProt P21580), the log2 fold change is 0.068.

Turning to TRAF7 (UniProt Q6Q0C0), the log2 fold change was -0.031.

TNIK isoform 5 (UniProt Q9UKE5): the log2 fold change was -0.004.

Take TCF3 isoform 2 (UniProt P15923): the log2 fold change is 0.118.

Consider TUBB4A (UniProt P04350), for which the log2 fold change is -0.015.

With TM2D3 (UniProt Q9BRN9), the log2 fold change was 0.07.

In the case of TSPAN3 (UniProt O60637), the log2 fold change is 0.135.

TLE3 isoform 5 (UniProt Q04726): the log2 fold change was 0.018.

On to UBAP2L isoform 1 (UniProt Q14157), for which the log2 fold change was -0.161.

For the target TCF4 (UniProt P15884), the log2 fold change is 0.003.

Take TRPM4 (UniProt Q8TD43): the log2 fold change was 0.05.

Consider TMSB4X (UniProt P62328), for which the log2 fold change is 0.075.

Consider TXNRD2 isoform 3 (UniProt Q9NNW7), for which the log2 fold change is 0.079.

For the target TEDC1 (UniProt Q86SX3), the log2 fold change is 0.082.

With U2AF1L5 (UniProt P0DN76), the log2 fold change was 0.143.

As to TMC1 (UniProt Q8TDI8), the log2 fold change was 0.017.

With UCP2 (UniProt P55851), the log2 fold change was -0.1.

Regarding TUBGCP5 (UniProt Q96RT8), the log2 fold change is -0.049.

For THAP9 (UniProt Q9H5L6), the log2 fold change is 0.017.

The values are drawn from the supplement of paper PMC10849652.
